# Only some compounds are listed: those with a hit (about 2.1% of all), similar ones and a draw of the others.
# FUS suppressor: FUS proteinopathy suppression in yeast; Potency, µM (doses to about 76.6 µM), hits mostly activators; 0.24% of 390,000 active; S. cerevisiae FUS-expressing, growth rescue, OD600, 24 h; AID 1347120; note: nearly all actives have a fitted effect of over 55% in size
#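 Toxicity suppression screen in FUS-yeast. Cells induced with 2% galactose, starting OD 0.005, treated 24hr at 30C with compounds at multiple final concentrations; growth by OD600.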
# TDP43 rescue: rescues yeast growth from TDP-43 toxicity. TDP-43 expressing yeast growth rescue, BacTiter-Glo, 24 h. Potency, µM (highest dose often 46.1 µM), actives largely listed as activators. 1.8% of 410,000 active. AID 652104; note: nearly all actives have a fitted effect of over 50% in size
#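 Readout is BacTiter-Glo luminescence of cell growth, so inhibitors register as activators. TDP-43-expressing yeast at OD600=0.02 in galactose medium, after raffinose pregrowth to mid-log, were incubated with compound for 24 hr at 30 deg C.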
# aSyn rescue: alpha-synuclein toxicity inhibition in yeast. Yeast expressing alpha-synuclein, growth rescue, BacTiter-Glo, 24 h. Potency, µM (doses to about 46.1 µM), most hits filed as activators. 0.14% of 370,000 active. AID 652106; note: nearly all actives have a fitted effect of over 65% in size
#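 Rescue of yeast growth: cells expressing toxic alpha-synuclein, induced in galactose at OD600 0.02, incubated with compound 24 h at 30 C. ATP luminescence quantified growth; inhibitors of toxicity appear as activators.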
# Abeta yeast res: compounds reversing amyloid beta toxicity in yeast; Potency, µM (titrated, usually from 46.1 µM), usual class: activators; yeast expressing A-beta42, growth rescue, OD600, 48 h; response scale: 0% DMSO, 100% iron-clioquinol control; 0.063% of 410,000 active; note: nearly all actives have a fitted effect of over 55% in size
#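 Yeast A-beta toxicity model in growth medium with pinned compounds, 48 h at 30 C; growth read as absorbance at 600 nm. Normalized to FeCl3/clioquinol equimolar mix (positive) and DMSO (negative).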
# PTAP TSG101 blk: blocks PTAP/TSG101 interaction to inhibit HIV-1 budding; Q99816; Fluorescence polarization, FITC-PTAP peptide / Tsg101 binding; Potency, µM (titrated, usually from 115 µM), actives largely listed as inhibitors; 340,000 tested, under 10 active; AID 493005; active = well fitted inhibition curve with a large enough effect in the main read-out, with a control signal flat, not every such curve was filed as active; inconclusive = small, poorly fitted or top-dose-only effect, or effect the other way, or a change in a side signal; inactive = no such curve, though single readings can be large or run the other way
# Target sequence (Q99816 whole entry, looked up): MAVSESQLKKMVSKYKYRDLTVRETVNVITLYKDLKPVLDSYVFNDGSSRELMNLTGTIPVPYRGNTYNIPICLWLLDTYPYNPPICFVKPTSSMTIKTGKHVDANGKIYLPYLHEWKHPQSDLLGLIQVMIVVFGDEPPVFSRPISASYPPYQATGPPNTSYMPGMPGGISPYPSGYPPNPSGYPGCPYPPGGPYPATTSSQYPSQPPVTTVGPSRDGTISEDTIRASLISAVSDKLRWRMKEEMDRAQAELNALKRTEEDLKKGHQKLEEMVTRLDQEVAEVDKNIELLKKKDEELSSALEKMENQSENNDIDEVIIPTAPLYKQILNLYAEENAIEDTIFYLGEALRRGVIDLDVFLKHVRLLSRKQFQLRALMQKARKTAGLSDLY
#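 FP read-out: FITC-PTAP peptide, 50 nM final, binding Tsg101 binding domain, 10 uM final; 20 min, r.t.; 10 mM HEPES pH 7.5, 0.15 M NaCl, 0.01% Tween 20, 3 mM EDTA, 0.1 mM TCEP.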
# Hits are given with their value; n = inactive; u = inconclusive; x = not tested or not shown; [ ] = remark or other dose. Unless noted, calls come from the whole dose curve; as a rule, active = well fitted curve in the direction sought with a large enough effect; inconclusive = small, poorly fitted or top-dose-only effect, or another doubt; inactive = no such curve, though single readings can be large; an effect the other way counts as inactive or inconclusive.
SMILES,FUS suppressor,TDP43 rescue,aSyn rescue,Abeta yeast res,PTAP TSG101 blk
COc1ccc(-n2ncc3c(NC(C)(C)CO)ncnc32)cc1,n,n,x,n,x
COc1ccc2c(c1)c1c(c(=O)n(Cc3ccccc3)c(=O)n1CC(=O)NCc1ccc(C)cc1)n2C,n,u,x,n,x
COC(=O)c1cc(Cl)ccc1NC(=O)Cn1c(C)cc(C)c(C#N)c1=O,n,n,x,n,x
CCn1c2ccccc2c(=O)c2ccccc21,n,13µM,n,n,n
COc1ccc(CN2CCSc3sccc3C2=O)cc1,n,n,n,n,n
Cc1ccc(C)c(C(=O)COC(=O)c2n[nH]c3ccccc23)c1,n,20µM,u,n,n
COc1ccccc1N1CCN(C(=O)C2c3ccccc3Oc3ccccc32)CC1,n,u,20µM,n,n
CN(Cc1ccccn1)C(=O)C1CCC(=O)N(CCc2ccc(Cl)cc2)C1 (centres undefined),n,n,n,n,n
COc1ccc(-n2cnnc2SCc2cnc(-c3ccccc3)s2)cc1,n,20µM,n,n,n
O=C(c1ccc(COc2ccc(Cl)cc2Cl)o1)N1CCCC1,x,13µM,n,n,n
Brc1ccsc1/C=N/Nc1ccccc1,n,10µM,n,n,n
O=C(CSc1cccc[n+]1[O-])c1ccccc1Br,n,35µM,u,u,n
O=C(Oc1c(-c2ccccc2)c(=O)n2c3c(cccc13)CC2)c1cccc([N+](=O)[O-])c1,n,n[1.82 µM],u,14µM,n
COc1ccc(C(=O)O/N=C(\N)c2ccccc2Cl)cc1OC,n,u,n,n,n
O=c1[nH]c(=O)n(C(c2ccccc2)(c2ccccc2)c2ccccc2)cc1N(CCO)CCO,x,20µM,n,n,n
CC(=O)c1ccc(-c2c(CCO)sc3ccccc23)cc1,n,12.6µM,n,n,x
CN(C)c1ccc(C#Cc2ccc3cc(CCO)oc(=O)c3c2)cc1,n,n,n,n,n
CCOC(=O)c1ccc(OCC2c3cc(OC)c(OC)cc3CCN2C(=O)Cc2ccc(F)cc2)cc1 (centres undefined),12.6µM,20µM,n,n,x
Cn1cccc1C(=O)Nc1nc(-c2ccccn2)cs1,u,14µM,u,u,n
COc1cccc(OCc2nc3ccccc3n2Cc2ccccc2)c1,n,22µM,x,u,x
COc1ccc(C2=NN(C(=O)CSc3nc4ncc(Cl)cc4[nH]3)C(c3ccco3)C2)cc1 (centres undefined),u,35µM,n,n,n
CN(C1CCCCC1)S(=O)(=O)c1cccc(C(=O)Nc2ccccn2)c1,n,17.8µM,n,n,n
CC1(C(=O)NS(=O)(=O)c2ccccc2OC(F)(F)F)CCN1C(=O)c1ccco1 (centres undefined),n,n,n,n,x
C[C@H]1O[C@@H](n2c3ccc(Cl)cc3c3ccc4c5cc(Cl)ccc5[nH]c4c32)[C@H](O)[C@H](O)[C@H]1O,n,x,x,x,x
O=C(c1cccc(C(F)(F)F)c1)N1CCOc2ccccc21,n,14µM,n,n,n
SMILES,FUS suppressor,TDP43 rescue,aSyn rescue,Abeta yeast res,PTAP TSG101 blk
O=C1c2ccccc2C2N1CCCN2C(=O)c1sc2ccccc2c1Cl (centres undefined),n,18µM,n,n,x
Cc1nn(C)c(C)c1/C=C/C(=O)c1ccc(Cl)cc1Cl,n,25µM,n,n,n
C[C@H](NC(=O)c1ccccc1)C(=O)Nc1nc(-c2ccccn2)cs1,n,n,n,n,n
O=C(NCc1cccs1)c1nn(-c2ccccc2F)nc1CO,n,n,x,n,x
O=C(/C=C/c1cccc(F)c1)N1CCc2ccccc21,n,n,n,n,n
CCCOc1cccc(C(=O)NC(=S)Nc2cccc(C(F)(F)F)c2)c1,n,n,n,n,n
O=C(/C=C/c1c(Cl)cccc1Cl)N1CCN(c2ncccn2)CC1,n,11µM,u,n,n
C#Cc1ccc(NC(=O)C2(C)CCN2C(=O)C/C=C/c2ccccc2)cc1 (centres undefined),n,25µM,n,n,x
CC(C)c1ccc(NC(=O)N2CCc3nc(NCc4cccc(Oc5ccccc5)c4)ncc3C2)cc1,u,n,n,n,x
O=C(/C=C/c1ccc(Cl)cc1)Nc1cc(S(=O)(=O)N2CCOCC2)ccc1N1CCOCC1,n,n,n,n,n
CCc1nnc(NC(=O)c2nc(SCc3ccc(F)cc3)ncc2Cl)s1,u,16µM,x,n,x
COc1ccc(C2CC(O)(c3ccccc3)Oc3cc(OC)ccc32)cc1 (centres undefined),n,20µM,u,n,n
COCCNc1ncnc2c1c(-c1ccccc1)cn2-c1cccc(Cl)c1,u,35µM,x,n,x
CCCCn1c(SCC(=O)Nc2cc(NC(=O)c3ccco3)ccc2C)nc2ccccc2c1=O,32µM,n,n,n,n
COc1ccc(CN2C(=O)COc3ccccc32)cc1,n,u,n,n,n
CCC(C)(C)c1ccc(OCCCC[n+]2ccccc2)c(C(C)(C)CC)c1,n,14µM,n,n,n
Cc1cccc(N2CCN(C(=O)c3oc(=O)c4ccccc4c3-c3ccccc3)CC2C)c1 (centres undefined),u,13µM,x,n,x
COc1cccc(-c2nnc3sc(-c4ccccn4)nn23)c1,n,n,n,n,n
O=C(NNc1ccccc1)c1ccc(Cl)c(Cl)c1,x,13µM,u,n,n
CCc1ccc(NC(=O)C2CCCN(S(=O)(=O)c3cccc4cccnc34)C2)cc1 (centres undefined),n,n,x,n,x
O=C(Nc1ccccc1OCc1cc(=O)n2ccccc2n1)c1ccccc1F,n,n,x,n,x
Cc1cc(C)c(C(=O)NC2CC(C)(C)Cc3c2cnn3-c2ccccc2)o1 (centres undefined),n,16µM,n,n,n
Cc1ccc(Cn2c(SCc3ccc(C(=O)N4CCCCC4)cc3)nc3ccncc32)cc1,n,n,x,n,x
CCOC(=O)N/N=C/c1cn(CCCOc2ccc(C)cc2)c2ccccc12,x,u,n,n,n
O=C1NN=C(c2ccc(Cl)cc2)CC1c1cccc(Br)c1 (centres undefined),n,12.6µM,u,n,n
CCOC(=O)C1=CN(Cc2cccc(F)c2)S(=O)(=O)NC1c1ccc(Br)cc1F (centres undefined),n,16µM,n,n,n
CSc1nnc(NC(=O)Cc2coc3cc(C)ccc23)s1,n,n,x,n,x
CC(Oc1ccccc1)C(=O)Nc1nc(-c2ccccn2)cs1 (centres undefined),n,u,22.4µM,u,n
COc1ccc(C)cc1NC(=O)C(=O)NCC(c1cccnc1)N1CCN(c2ccccc2F)CC1 (centres undefined),u,n,x,n,x
CCOc1ccc(OCC)c(NS(=O)(=O)c2cccc3nsnc23)c1,n,13µM,n,n,n

# High-throughput results (PubChem)
